Reference: ChEMBL document CHEMBL3988442, “University of Dundee, Small-Polar-MMV Screening Library” (2021)
For some of these results: Entries with a potency or affinity are not part of this list.

Columns and labels:
[1] = target: T1, Methionyl-tRNA synthetase, putative (Leishmania donovani (strain BPK282A1)) (UniProt E9BF75); experiment: Leishmania donovani Methionine tRNA synthetase (LdMetRS):v7. Dose response assay; assay type: functional; parameters: conc 80 nM, time 150 minutes
T1 sequence (whole entry): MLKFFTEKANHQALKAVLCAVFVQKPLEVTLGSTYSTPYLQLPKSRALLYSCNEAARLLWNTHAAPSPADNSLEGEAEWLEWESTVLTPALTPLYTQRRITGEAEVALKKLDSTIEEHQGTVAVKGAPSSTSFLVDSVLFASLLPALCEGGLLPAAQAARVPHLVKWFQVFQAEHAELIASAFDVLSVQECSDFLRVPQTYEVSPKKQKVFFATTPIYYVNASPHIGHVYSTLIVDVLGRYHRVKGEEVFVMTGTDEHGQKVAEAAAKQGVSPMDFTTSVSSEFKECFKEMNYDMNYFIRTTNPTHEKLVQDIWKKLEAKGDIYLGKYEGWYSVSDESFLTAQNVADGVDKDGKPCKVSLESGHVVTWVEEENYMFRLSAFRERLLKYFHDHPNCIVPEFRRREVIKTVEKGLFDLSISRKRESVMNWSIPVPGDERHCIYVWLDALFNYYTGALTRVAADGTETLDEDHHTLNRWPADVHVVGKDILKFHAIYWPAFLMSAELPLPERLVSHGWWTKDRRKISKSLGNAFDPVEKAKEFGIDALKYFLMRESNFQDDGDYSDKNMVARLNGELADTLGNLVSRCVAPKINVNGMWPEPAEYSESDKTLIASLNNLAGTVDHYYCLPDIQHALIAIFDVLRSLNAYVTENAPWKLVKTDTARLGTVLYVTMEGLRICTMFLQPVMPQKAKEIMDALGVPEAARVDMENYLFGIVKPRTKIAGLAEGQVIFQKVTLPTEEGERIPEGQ

[2] = target: Protein translocase subunit SecA (Escherichia coli (strain K12)) (UniProt P10408); experiment: Assay to Identify E. coli SecA ATPase Inhibitors; assay type: functional; parameters: scale not given: direction of the effect not stated beside the values; settings: 30 µM
Chain of Protein translocase subunit SecA (Escherichia coli (strain K12)) (P10408 whole entry): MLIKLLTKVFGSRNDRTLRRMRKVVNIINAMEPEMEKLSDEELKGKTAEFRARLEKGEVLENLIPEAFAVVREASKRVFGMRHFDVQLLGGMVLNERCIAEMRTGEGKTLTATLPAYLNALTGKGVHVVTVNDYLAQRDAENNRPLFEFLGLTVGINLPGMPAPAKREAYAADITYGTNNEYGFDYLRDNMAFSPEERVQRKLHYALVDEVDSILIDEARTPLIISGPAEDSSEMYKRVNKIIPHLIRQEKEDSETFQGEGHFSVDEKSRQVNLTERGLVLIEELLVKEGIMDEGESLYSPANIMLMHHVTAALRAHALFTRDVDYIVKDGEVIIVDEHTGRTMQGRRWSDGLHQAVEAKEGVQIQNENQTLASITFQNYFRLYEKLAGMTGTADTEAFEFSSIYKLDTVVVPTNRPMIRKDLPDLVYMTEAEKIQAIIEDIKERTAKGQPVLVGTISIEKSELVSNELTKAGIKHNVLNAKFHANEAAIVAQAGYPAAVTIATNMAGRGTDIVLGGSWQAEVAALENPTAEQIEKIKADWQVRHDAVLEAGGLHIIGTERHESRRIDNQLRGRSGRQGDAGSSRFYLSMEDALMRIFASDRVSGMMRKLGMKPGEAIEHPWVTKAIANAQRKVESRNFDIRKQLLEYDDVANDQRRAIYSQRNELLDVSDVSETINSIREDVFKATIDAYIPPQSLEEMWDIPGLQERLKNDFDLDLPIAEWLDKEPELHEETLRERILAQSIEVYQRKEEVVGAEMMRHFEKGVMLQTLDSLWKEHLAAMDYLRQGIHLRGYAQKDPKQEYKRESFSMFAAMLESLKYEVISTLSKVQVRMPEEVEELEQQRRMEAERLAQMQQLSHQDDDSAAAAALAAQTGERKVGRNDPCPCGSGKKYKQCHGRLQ

[3] = target: T2, Ubiquitin-activating enzyme e1, putative (Leishmania donovani (strain BPK282A1)) (UniProt E9BSI1); experiment: Leishmania donovani Ubiquitin Activating Enzyme (LdE1); assay type: functional; parameters: scale not given: direction of the effect not stated beside the values; settings: 30 µM
T2 sequence (whole entry): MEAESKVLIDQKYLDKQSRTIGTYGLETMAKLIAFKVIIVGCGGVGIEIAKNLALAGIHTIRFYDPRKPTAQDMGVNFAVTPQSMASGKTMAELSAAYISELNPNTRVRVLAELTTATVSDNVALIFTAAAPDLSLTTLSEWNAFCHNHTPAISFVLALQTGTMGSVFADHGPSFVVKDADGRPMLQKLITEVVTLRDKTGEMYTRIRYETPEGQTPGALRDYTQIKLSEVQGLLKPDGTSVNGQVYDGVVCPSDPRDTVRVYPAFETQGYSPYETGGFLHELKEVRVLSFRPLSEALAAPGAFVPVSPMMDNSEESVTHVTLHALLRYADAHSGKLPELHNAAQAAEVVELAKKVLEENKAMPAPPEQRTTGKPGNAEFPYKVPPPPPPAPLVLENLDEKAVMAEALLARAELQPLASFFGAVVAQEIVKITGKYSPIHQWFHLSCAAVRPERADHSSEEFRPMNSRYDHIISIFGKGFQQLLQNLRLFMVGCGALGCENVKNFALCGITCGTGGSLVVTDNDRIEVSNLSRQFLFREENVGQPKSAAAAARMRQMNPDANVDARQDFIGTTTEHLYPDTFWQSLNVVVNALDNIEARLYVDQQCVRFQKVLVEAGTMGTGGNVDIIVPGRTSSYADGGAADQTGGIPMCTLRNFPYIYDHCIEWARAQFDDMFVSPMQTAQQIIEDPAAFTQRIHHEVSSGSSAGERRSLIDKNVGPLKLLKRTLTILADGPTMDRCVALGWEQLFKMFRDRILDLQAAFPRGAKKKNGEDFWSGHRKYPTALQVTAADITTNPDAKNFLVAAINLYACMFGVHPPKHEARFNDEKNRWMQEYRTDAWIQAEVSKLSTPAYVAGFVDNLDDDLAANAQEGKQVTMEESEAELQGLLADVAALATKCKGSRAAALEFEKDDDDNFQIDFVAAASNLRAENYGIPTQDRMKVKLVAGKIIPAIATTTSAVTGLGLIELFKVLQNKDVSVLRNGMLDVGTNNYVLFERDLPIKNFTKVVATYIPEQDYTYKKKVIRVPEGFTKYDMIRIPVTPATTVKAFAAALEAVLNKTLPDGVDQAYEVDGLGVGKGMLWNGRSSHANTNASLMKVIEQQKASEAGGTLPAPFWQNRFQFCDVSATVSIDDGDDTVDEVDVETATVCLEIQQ

[4] = target: AMP-activated protein kinase, AMPK (Homo sapiens) (UniProt P54646+O43741+P54619+Q9UGJ0+Q9Y478+Q13131+Q9UGI9); experiment: AMP-dependent Kinase enzyme assay. An in vitro enzyme assay that detects ADP turnover that is directly proportional to AMPK activity. This uses naive AMPK that is activated during the assay with MK-8722; assay type: functional; parameters: scale not given: direction of the effect not stated beside the values; settings: 30 µM
[5] = target: Sialic acid-binding Ig-like lectin 9 (Homo sapiens) (UniProt Q9Y336); experiment: Hs-Siglec9 ALPHAscreen SOP 20170721; parameters: scale not given: direction of the effect not stated beside the values; settings: 10 µM
Chain of Sialic acid-binding Ig-like lectin 9 (Homo sapiens) (Q9Y336 whole entry): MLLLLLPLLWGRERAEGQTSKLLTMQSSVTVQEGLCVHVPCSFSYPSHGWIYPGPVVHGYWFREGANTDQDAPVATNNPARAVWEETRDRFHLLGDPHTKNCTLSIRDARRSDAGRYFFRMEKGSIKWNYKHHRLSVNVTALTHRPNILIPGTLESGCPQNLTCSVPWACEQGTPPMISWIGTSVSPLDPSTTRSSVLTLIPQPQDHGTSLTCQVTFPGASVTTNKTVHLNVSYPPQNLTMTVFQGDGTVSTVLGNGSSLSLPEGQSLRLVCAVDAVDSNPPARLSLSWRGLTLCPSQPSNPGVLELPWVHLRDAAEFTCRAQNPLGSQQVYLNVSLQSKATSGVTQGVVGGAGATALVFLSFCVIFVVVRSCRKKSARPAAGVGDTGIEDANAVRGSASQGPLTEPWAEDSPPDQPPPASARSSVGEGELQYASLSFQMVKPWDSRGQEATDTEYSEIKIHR

Trypanosoma cruzi = experiment: Trypanosoma cruzi phosphomannomutase and mannose-1-phosphate guanylyltransferase assay; assay type: functional; parameters: scale not given: direction of the effect not stated beside the values; settings: 10 µM
[6] = target: T3, Arginase-2, mitochondrial (Homo sapiens) (UniProt P78540); experiment: in vitro enzyme assay to detect the production of urea directly proportional to the activity of Arginase II; assay type: functional; parameters: scale not given: in the data most compounds retested in dose-response had high values; settings: 33.3 µM
T3 sequence (whole entry): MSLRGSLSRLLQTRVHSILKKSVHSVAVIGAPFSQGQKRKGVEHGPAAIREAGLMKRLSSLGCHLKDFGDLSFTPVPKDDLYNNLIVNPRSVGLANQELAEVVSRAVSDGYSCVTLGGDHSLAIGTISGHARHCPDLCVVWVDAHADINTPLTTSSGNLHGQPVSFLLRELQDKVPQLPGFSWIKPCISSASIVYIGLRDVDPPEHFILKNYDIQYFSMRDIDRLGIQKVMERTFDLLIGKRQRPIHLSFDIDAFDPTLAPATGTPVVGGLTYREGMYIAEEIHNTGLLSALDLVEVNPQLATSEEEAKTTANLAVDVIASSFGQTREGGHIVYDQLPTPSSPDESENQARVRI

[7] = target: T4, Proteasome subunit beta (Trypanosoma cruzi) (UniProt O96673); experiment: Trypanosoma cruzi proteasome chymotrypsin-like activity (TcProtChymo) assay.; assay type: functional; parameters: scale not given: in the data most compounds retested in dose-response had high values; settings: 9.37 µM
T4 sequence (whole entry): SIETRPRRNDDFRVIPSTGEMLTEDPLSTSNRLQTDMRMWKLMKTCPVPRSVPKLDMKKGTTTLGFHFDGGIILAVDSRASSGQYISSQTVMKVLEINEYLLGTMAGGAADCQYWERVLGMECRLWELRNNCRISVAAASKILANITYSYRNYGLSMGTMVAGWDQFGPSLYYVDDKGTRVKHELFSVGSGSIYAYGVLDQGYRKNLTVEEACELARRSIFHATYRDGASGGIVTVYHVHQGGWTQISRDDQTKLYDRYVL

Homo sapiens = organism: Homo sapiens; experiment: To identify inhibition of the IFN signalling (Jak-Stat) pathway via expression of an eGFP reporter gene under the control of an IFN-stimulated response element (ISRE) containing MxA promoter.; assay type: functional; parameters: scale not given: direction of the effect not stated beside the values; settings: 30 µM
[8] = target: T5, Tyrosyl-tRNA synthetase, putative (Trypanosoma cruzi (strain CL Brener)) (UniProt Q4DSP6); experiment: Trypanosoma cruzi tyrosyl tRNA synthetase (TcYRS) _High Tyrosine SOP; assay type: functional; parameters: scale not given: in the data most compounds retested in dose-response had high values; settings: 30 µM
T5 sequence (whole entry): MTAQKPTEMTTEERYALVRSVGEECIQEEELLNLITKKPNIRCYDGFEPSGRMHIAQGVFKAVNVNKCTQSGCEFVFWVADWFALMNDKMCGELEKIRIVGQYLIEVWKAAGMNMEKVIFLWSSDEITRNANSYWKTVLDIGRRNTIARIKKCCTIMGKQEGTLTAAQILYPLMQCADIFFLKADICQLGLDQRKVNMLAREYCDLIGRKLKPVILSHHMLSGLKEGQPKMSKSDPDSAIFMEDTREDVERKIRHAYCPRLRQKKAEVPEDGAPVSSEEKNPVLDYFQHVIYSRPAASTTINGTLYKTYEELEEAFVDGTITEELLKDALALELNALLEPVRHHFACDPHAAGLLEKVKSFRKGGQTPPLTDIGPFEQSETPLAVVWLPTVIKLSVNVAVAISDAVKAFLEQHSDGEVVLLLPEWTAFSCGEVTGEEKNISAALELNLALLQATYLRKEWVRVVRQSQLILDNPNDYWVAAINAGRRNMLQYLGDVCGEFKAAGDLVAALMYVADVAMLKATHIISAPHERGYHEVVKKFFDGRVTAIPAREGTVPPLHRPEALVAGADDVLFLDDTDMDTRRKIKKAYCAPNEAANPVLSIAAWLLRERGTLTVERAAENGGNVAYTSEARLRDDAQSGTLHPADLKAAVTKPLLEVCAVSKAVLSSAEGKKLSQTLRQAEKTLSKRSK

[9] = target: T5, Tyrosyl-tRNA synthetase, putative (Trypanosoma cruzi (strain CL Brener)); experiment: Trypanosoma cruzi tyrosyl tRNA synthetase (TcYRS) SOP; assay type: functional; parameters: scale not given: direction of the effect not stated beside the values; settings: 30 µM
[10] = target: Chromo domain-containing protein 1 (Saccharomyces cerevisiae (strain ATCC 204508 / S288c) (Baker's yeast)) (UniProt P32657); experiment: ScCHD-1 Enzyme Inhibition Assay; assay type: functional; parameters: scale not given: in the data most compounds retested in dose-response had high values; settings: 30 µM
Chain of Chromo domain-containing protein 1 (Saccharomyces cerevisiae (strain ATCC 204508 / S288c) (Baker's yeast)) (P32657 whole entry, the tested form may be a part): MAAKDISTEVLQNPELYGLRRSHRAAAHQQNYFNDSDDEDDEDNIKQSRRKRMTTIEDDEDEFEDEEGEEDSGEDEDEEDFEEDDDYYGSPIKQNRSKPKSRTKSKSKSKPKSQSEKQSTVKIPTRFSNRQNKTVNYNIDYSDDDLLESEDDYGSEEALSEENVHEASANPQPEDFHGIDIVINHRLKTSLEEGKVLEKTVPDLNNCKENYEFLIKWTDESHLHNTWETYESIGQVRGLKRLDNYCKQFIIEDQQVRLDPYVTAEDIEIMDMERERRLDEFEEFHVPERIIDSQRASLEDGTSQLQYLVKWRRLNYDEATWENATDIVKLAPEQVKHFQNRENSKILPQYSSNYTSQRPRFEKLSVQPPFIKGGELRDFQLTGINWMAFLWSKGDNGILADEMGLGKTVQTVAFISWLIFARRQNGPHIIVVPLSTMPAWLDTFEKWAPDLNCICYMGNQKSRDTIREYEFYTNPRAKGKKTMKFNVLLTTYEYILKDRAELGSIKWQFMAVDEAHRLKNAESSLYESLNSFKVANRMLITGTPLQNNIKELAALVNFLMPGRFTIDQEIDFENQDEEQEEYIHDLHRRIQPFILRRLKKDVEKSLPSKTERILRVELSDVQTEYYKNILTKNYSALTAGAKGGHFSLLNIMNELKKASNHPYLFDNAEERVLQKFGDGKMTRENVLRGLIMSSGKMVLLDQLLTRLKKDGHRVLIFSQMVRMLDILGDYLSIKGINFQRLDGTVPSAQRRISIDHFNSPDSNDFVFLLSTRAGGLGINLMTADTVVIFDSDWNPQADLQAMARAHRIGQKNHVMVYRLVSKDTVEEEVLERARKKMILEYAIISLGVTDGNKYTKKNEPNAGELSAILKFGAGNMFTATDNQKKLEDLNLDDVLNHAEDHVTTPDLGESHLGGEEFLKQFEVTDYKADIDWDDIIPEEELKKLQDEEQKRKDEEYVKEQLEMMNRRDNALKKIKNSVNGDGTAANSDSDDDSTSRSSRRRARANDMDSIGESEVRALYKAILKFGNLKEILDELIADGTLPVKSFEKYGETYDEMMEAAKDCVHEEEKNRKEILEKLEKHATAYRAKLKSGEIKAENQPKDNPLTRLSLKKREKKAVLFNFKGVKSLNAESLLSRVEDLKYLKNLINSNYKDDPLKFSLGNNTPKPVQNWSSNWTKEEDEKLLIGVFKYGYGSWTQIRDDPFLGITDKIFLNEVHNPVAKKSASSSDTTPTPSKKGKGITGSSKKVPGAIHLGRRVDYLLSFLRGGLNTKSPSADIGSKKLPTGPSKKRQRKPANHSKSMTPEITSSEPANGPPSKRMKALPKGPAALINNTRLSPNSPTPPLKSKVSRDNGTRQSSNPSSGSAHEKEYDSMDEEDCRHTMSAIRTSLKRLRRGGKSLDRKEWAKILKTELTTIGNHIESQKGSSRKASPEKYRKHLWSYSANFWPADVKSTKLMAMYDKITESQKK

SMILES: Fc1cccc(N2C[C@H]3CCN(c4cccnc4)C[C@H]3C2)c1
- PXC50 ([1]; MAX_EFFECT 35.84229391): < 4
- PXC50 ([1]; MAX_EFFECT 42.57425743): < 4
- PXC50 ([1]; MAX_EFFECT 45.65217391): < 4
- Percent Effect [2]: -5.24%
- Percent Effect [3]: -27%
- Percent Effect [4]: 0.0628%
- Percent Effect [5]: -4.58%
- Percent Effect (Trypanosoma cruzi): -1.95%
- Percent Effect [6]: -1.67%
- Percent Effect [7]: 9.38%
- Percent Effect (Homo sapiens): 31.8%
- Percent Effect [8]: 23.8%
- Percent Effect [9]: 25.6%
- Percent Effect [10]: 3.63%

SMILES: Cn1ncc2c(NCCO)nc(Nc3ccc(F)c(F)c3)nc21
- PXC50 ([1]; BOTTOM 1.675324724, HILLSLOPE 0.887004354, MAX_EFFECT 86.8852459, TOP 97.31963994): 5.01
- PXC50 ([1]; BOTTOM 3.874295481, HILLSLOPE 1.000014766, MAX_EFFECT 87.03703704, TOP 93.55609097): 5.08
- PXC50 ([1]; BOTTOM 3.975924252, HILLSLOPE 0.806965021, MAX_EFFECT 84.10596026, TOP 99.5157675): 4.91
- PXC50 ([1]; BOTTOM 7.489204203, HILLSLOPE 1.122010423, MAX_EFFECT 83.60655738, TOP 90.20006383): 4.96
- PXC50 ([1]; BOTTOM -1.215365939, HILLSLOPE 0.665929937, MAX_EFFECT 87.19646799, TOP 108.6182019): 4.92
